Tested on: Vero E6 infected with SARS-CoV-2
Experiment: inhibition of SARS-CoV-2 cytopathic effect; higher = more antiviral protection, active = above 15
Details: 48 h

Measured: inhibition of SARS-CoV-2 cytopathic effect

NCCCCCC(O)(P(=O)(O)O)P(=O)(O)O [neridronic-acid]
inactive: 1 nM 0.84% | 8.33 nM -0.27% | 100 nM -2.11% | 833.33 nM 2.29% | 10000 nM 3.47%

CCOC(=O)[C@H](CCc1ccccc1)N[C@@H](C)C(=O)N1Cc2ccccc2C[C@H]1C(=O)O [quinapril]
inactive: 1 nM 1.54% | 8.33 nM 1.58% | 100 nM 0.68% | 833.33 nM 2.09% | 10000 nM 4.29%

COc1cc(C(=O)NCCCCCC(=O)O)cc(OC)c1OC [capobenic-acid]
inactive: 1 nM -6.75% | 8.33 nM -2.2% | 100 nM -0.79% | 833.33 nM -1.85% | 10000 nM 2.8%

O=C(Nc1ccc(O)cc1)c1ccccc1O [N-salicoylaminophenol]
inactive: 1 nM 1.23% | 8.33 nM 2.05% | 100 nM 1.76% | 833.33 nM 2.47% | 10000 nM 4.87%

Cc1ccccc1NC(=N)Nc1ccccc1C [ditolylguanidine]
inactive: 1 nM 1.39% | 8.33 nM 1.77% | 100 nM -1.06% | 833.33 nM -2.29% | 10000 nM -0.63%

Cc1cc(Nc2cc(N3CCN(C)CC3)nc(Sc3ccc(NC(=O)C4CC4)cc3)n2)n[nH]1 [tozasertib]
inactive: 1 nM -0.96% | 8.33 nM -0.86% | 100 nM -0.22% | 833.33 nM 0.2% | 10000 nM -4.18%

CC(C)(O)c1coc(S(=O)(=O)NC(=O)Nc2c3c(cc4c2CCC4)CCC3)c1
inactive: 1 nM -0.7% | 8.33 nM -2.3% | 100 nM -3.97% | 833.33 nM 0.34% | 10000 nM -0.6%

CC(C)(C)S(=O)(=O)N[C@H]1CC[C@H](C(=O)Nc2ccc(C(F)(F)F)cn2)CC1 [velneperit]
inactive: 1 nM 2.37% | 8.33 nM -0.93% | 100 nM -0.23% | 833.33 nM -1.55% | 10000 nM -1.63%

CCCCCCCC/C=C\CCCCCCCC(=O)NCc1ccc(O)c(OC)c1 [olvanil]
inactive: 1 nM 1.88% | 8.33 nM -0.08% | 100 nM 4.43% | 833.33 nM 1.07% | 10000 nM 2.19%

C[C@H]1COC2=C1C(=O)C(=O)c1c2ccc2c1CCCC2(C)C [cryptotanshinone]
inactive: 1 nM 1.45% | 8.33 nM 0.55% | 100 nM 2.85% | 833.33 nM -1.89% | 10000 nM -2.92%

CS(=O)(=O)c1ccc(C2=C(c3ccccc3)C(=O)OC2)cc1 [rofecoxib]
inactive: 1 nM 1.64% | 8.33 nM -0.86% | 100 nM -0.87% | 833.33 nM 0.62% | 10000 nM 1.14%

Cc1cccc(C)c1NC(=O)c1ccccc1C(=O)O [ftaxilide]
inactive: 1 nM -0.49% | 8.33 nM 0.92% | 100 nM -1.2% | 833.33 nM 0.63% | 10000 nM 1.39%

CCc1nc2ccc(Cl)cn2c1C(=O)NCc1ccc(N2CCC(c3ccc(OC(F)(F)F)cc3)CC2)cc1
inactive: 1 nM 0.5% | 8.33 nM 1.98% | 100 nM -0.55% | 833.33 nM 0.62% | 10000 nM -1.65%

CC#CCn1c(N2CCC[C@@H](N)C2)nc2c1c(=O)n(Cc1nc(C)c3ccccc3n1)c(=O)n2C [linagliptin]
inactive: 1 nM 0.74% | 8.33 nM -3.62% | 100 nM -0.93% | 833.33 nM -3.72% | 10000 nM -11.3%

CC(O)COC[C@H]1O[C@@H]2O[C@H]3[C@H](O)[C@@H](O)[C@@H](O[C@H]4[C@H](O)[C@@H](O)[C@@H](O[C@H]5[C@H](O)[C@@H](O)[C@@H](O[C@H]6[C@H](O)[C@@H](O)[C@@H](O[C@H]7[C@H](O)[C@@H](O)[C@@H](O[C@H]8[C@H](O)[C@@H](O)[C@@H](O[C@H]1[C@H](O)[C@H]2O)O[C@@H]8COCC(C)O)O[C@@H]7COCC(C)O)O[C@@H]6COCC(C)O)O[C@@H]5COCC(C)O)O[C@@H]4COCC(C)O)O[C@@H]3COCC(C)O (stereo partly drawn) [hydroxypropyl-beta-cyclodextrin]
inactive: 1 nM 1.48% | 8.33 nM -0.26% | 100 nM 1.56% | 833.33 nM 0.29% | 10000 nM 0.7%

CCc1c(C(=O)NCCc2ccc(N3CCCCC3)cc2)[nH]c2ccc(Cl)cc12
inactive: 1 nM 1.1% | 8.33 nM 2.93% | 100 nM 4.96% | 833.33 nM 2.28% | 10000 nM -2.19%

Cc1c(-c2ccccc2)oc2c(C(=O)OCCN3CCCCC3)cccc2c1=O [flavoxate]
inactive: 1 nM -1.05% | 8.33 nM 0.44% | 100 nM 0.93% | 833.33 nM -0.65% | 10000 nM 0.61%

COc1cc2c(cc1OC)C1CC(=O)C(CC(C)C)CN1CC2 (stereo not given) [tetrabenazine]
inactive: 1 nM -2.11% | 8.33 nM 0.64% | 100 nM 1.22% | 833.33 nM 2.22% | 10000 nM 0.85%

CN(C)c1nc(N)c(C(=O)Nc2cccnc2)nc1Cl
inactive: 1 nM 1.28% | 8.33 nM 4.72% | 100 nM -0.62% | 833.33 nM 4.15% | 10000 nM 0.82%

— the supplement of paper PMC13380429
